USP28 inh: human USP28 deubiquitinase inhibition; Q96RU2; purified USP28, Ub-rhodamine cleavage fluorescence, 30 min; 3% of 47,000 active; inhibition, % at 25 µM
USP8 block: human USP8 deubiquitinase inhibition | purified USP8, Ub-rhodamine cleavage fluorescence, 30 min | inhibition, % at 20 µM | 4.2% of 47,000 active | AID 1645853
USP30 inh: human USP30 deubiquitinase inhibition. Q70CQ3. purified USP30, Ub-rhodamine cleavage fluorescence. inhibition, % at 25 µM. 5.3% of 47,000 active
USP10 block: blocks human USP10 ubiquitin-rhodamine cleavage. inhibition, % at 20 µM. 1.1% of 47,000 active. purified USP10, Ub-rhodamine fluorescence, 60 min
USP17 block: inhibitors of human USP17 deubiquitinase; A8MUK1; purified USP17, Ub-rhodamine cleavage fluorescence, 3 h; inhibition, % at 50 µM; 6.5% of 47,000 active
Target sequence (A8MUK1 whole entry, looked up): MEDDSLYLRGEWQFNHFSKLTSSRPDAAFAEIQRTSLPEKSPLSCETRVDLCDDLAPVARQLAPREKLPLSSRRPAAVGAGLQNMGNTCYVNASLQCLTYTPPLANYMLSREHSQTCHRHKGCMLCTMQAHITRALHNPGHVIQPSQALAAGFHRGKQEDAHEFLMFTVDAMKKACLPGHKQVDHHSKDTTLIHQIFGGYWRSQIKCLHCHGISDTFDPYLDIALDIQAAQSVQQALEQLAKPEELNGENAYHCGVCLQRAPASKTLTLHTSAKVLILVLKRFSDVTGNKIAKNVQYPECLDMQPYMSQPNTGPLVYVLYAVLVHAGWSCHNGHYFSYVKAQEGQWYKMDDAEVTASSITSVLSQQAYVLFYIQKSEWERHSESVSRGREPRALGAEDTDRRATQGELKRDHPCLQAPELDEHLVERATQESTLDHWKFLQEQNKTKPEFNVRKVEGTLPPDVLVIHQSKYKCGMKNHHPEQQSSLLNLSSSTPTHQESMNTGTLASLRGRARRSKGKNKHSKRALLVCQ
USP7 block: inhibitors of human USP7 deubiquitinase; purified USP7, Ub-rhodamine cleavage fluorescence; Q93009; inhibition, % at 20 µM; AID 1645854; 0.3% of 47,000 active
Hits are given with their value; n = inactive; x = not tested or not shown. A selection: hits, their analogues and other compounds. The true share with any hit is near 13%. No stated cut-off is given here; in the data, active means inhibition above about 30%; inactive means the rest.

SMILES | USP28 inh | USP8 block | USP30 inh | USP10 block | USP17 block | USP7 block
Cc1ccc(NCc2cc3c(-c4cccc(F)c4)nn(-c4ccccc4)c3[nH]c2=O)cc1C | n | 37 | n | 36 | n | 51
Cc1ccc(NC(=O)Cc2nnc3c(-c4nc(C5CC5)no4)cccn23)c(C)c1 | n | 65 | n | n | n | n
Cc1ccc(NC(=O)c2c3c(nc4ccccc24)CCCCC3)c(C)c1 | n | n | 34.9 | n | 74.5 | n
CC(OC(=O)c1c2c(nc3ccccc13)CCCCC2)C(=O)Nc1ccc2ccccc2c1 (centres undefined) | 44.3 | 34.8 | n | n | 63.3 | n
CN1CCN(C(=O)c2cn3ccnc(-c4ccccc4)c3n2)CC1 | n | n | n | n | n | n
CCN1CCC2(CC1)N=C(c1ccc3c(c1)OCO3)CC(c1ccccc1O)N2 (centres undefined) | n | 34 | n | n | n | n
Cc1ccccc1C(=O)Nc1ccc(-n2nnc(C(=O)N3CCCC3)n2)cc1 | n | n | n | n | n | n
O=C(Nc1ccc(Cl)cc1F)c1cc(-c2cccnc2)n[nH]1 | n | n | 40.5 | n | n | n
CCS(=O)(=O)N1Cc2ccccc2C2(CCNCC2)C1 | n | n | n | n | n | n
CC1Cc2nc3ccccc3n2CCN1C(=O)c1ccc(F)cc1 (centres undefined) | n | n | n | n | n | n
O=C(Nc1cccc(Cl)c1Cl)c1ccc(N2CCCC2)nn1 | n | n | n | n | x | n
C[C@H](NC(=O)Cc1ccccc1F)c1nc2cc(-c3ccc(F)cc3)ncn2n1 | n | n | 34.8 | n | n | n
O=C1CC(C(=O)Nc2ccc(F)cc2)n2nc(SCc3ccccc3)nc2N1 (centres undefined) | n | n | 58 | n | n | n
O=c1c2cnc3nc(-c4cccnc4)nn3c2ccn1C1CCCCC1 | n | n | n | n | n | n
O=C(c1ccco1)N1CCC2(CC1)CCN(c1cncnc1)C2=O | n | n | n | n | n | n
Cc1ccc(NC(=O)C2CCN(C(=O)c3cc(-c4ccncc4)n[nH]3)CC2)cc1Cl | 37.0 | n | 63.1 | n | 62.7 | n
COc1ccc(-c2nc(-c3cccc(-c4ccnn4C)c3)no2)cc1 | n | n | n | n | n | n
COCCN1C(=O)c2ccccc2C(C(=O)Nc2ccc3c(c2)OCO3)C12CCCC2 (centres undefined) | n | 69 | n | n | 45 | n
CN(C(=O)CN1CCOC(Cn2cccn2)C1)C1(C#N)CCCCC1 (centres undefined) | n | n | n | n | n | n
Cc1ccc(Cn2nnc(C(=O)N3CCCC3)c2-n2cccc2)cc1 | n | n | n | n | n | n
N#Cc1c(-c2ccc3c(c2)OCO3)ccn2nc(-c3ccco3)nc12 | n | n | n | n | n | n
CC(C)CCNC(=O)c1ccc2c(=O)n(C3CCCC3)c(=O)[nH]c2c1 | n | 34 | n | n | n | n
O=C(NCC(=O)N1CCN(c2ccccc2)CC1)c1ccccc1 | n | n | n | n | n | n
CC(=O)C1C(=O)C=C(c2ccccc2)CC1c1ccccc1 (centres undefined) | n | n | n | n | 32 | n
Cc1ccc(S(=O)(=O)CNC(=O)C(C)(C)C)cc1 | n | n | n | n | n | n
SMILES | USP28 inh | USP8 block | USP30 inh | USP10 block | USP17 block | USP7 block
COCCN1C(=O)C[C@@H]2[C@H]1CCN2C(=O)c1cncc(C)c1 | n | n | 30.8 | n | n | n
Cc1nn(-c2ccccc2)c(C)c1NC(=O)c1cnn(Cc2ccccc2)c1 | 31 | n | n | n | n | n
CC(c1ccccc1)c1nc(-c2ccc(=O)[nH]c2)no1 (centres undefined) | 61 | n | n | n | n | n
COc1ccc(-c2nc(-c3cn(-c4ccccc4)nn3)no2)c(OC)c1 | 54 | 38 | 94 | n | 71 | n
Cc1cc(C(=O)N2CC(C(=O)Nc3ccc(F)c(Cl)c3)C2)no1 | n | n | n | n | n | n
O=C(Nc1ccncc1)c1cc(Br)ccc1F | n | n | 35.2 | n | n | n
CCn1cnc2c(-c3ccccc3)cn(CC(=O)NCc3ccc4c(c3)OCO4)c2c1=O | n | n | n | n | 50.6 | n
CN1C(=O)CCCC12CCCN(C(=O)Nc1cccc(F)c1)C2 (centres undefined) | n | n | n | n | n | n
CC(C)(C)c1ccccc1NC(=O)c1ccc2c(c1)SC1=NS(=O)(=O)CCN12 | 31.1 | n | n | n | n | n
COc1ccc2c(CNCc3ccco3)c(C(=O)O)n(Cc3ccc(F)cc3)c2c1 | n | n | n | n | n | n
O=C(Nc1ccc(F)c(Cl)c1)c1ccc(N2CCCC2)nn1 | n | n | n | n | n | n
Cc1cc(C)n(-c2nc3c(c(=O)n2CC(=O)Nc2cc(C)on2)CCCC3)n1 | n | n | n | n | n | n
O=C(CCc1ccccc1)N(CC1CCCO1)c1nc2ccccc2s1 (centres undefined) | n | n | 55.8 | n | n | n
O=C1CN(Cc2ccc(F)cc2)S(=O)(=O)c2ccccc2N1Cc1ccccc1F | n | n | n | n | n | n
COc1ccc(C2CC(c3ccccc3O)=NC3(CCN(C(C)=O)CC3)N2)cc1 (centres undefined) | n | n | n | n | x | n
Cc1ccc(S(=O)(=O)N2CCCN(C(=O)c3oc4ccccc4c3C)CC2)cc1 | n | n | 33 | n | n | n
COc1ccccc1CNC(=O)C1CCCN(c2nc3c(C)cc(C)cc3s2)C1 (centres undefined) | n | n | n | n | n | n
CCN1CCN(c2ccc(-c3nc(-c4ccccc4)no3)nn2)CC1 | n | n | n | n | n | n
O=C(COC(=O)c1ccccc1Nc1ccccc1)Nc1ccc2ccccc2c1 | n | n | n | n | n | n
O=c1[nH]c(C2CCN(S(=O)(=O)c3ccc(S(=O)(=O)NC4CC4)cc3)CC2)nc2c1nnn2Cc1cccc(F)c1 | n | n | n | n | n | n
CN(Cc1ccccc1)C(=O)c1nnn(-c2ccccc2)n1 | n | n | n | n | n | n
COc1ccc([C@H]2C[C@@H](NC(=O)c3ccccc3)CC[C@]23CCC(=O)N3)cc1OC | n | n | n | n | n | n
Cc1nc(Nc2ncccn2)cc(C2CCCN2)n1 (centres undefined) | 30.1 | n | n | n | n | n
COCCCn1c(C(=O)NCCC(C)C)cc2c(=O)n3ccccc3nc21 | n | n | 34 | n | 32 | n

Compound activity: PubChem, Buhrlage Lab, Dana-Farber Cancer Institute and Novartis Institutes for BioMedical Research (Cambridge, Mass)
